Here are results for 4 compounds from PubChem BioAssay (EPA / NIEHS).

Where “and” joins values, the source holds several entries; their conditions need not be identical. Equal values may be shown once. Some structures have more than one record in an assay (separate samples or runs), and their calls can disagree. Calls of active or inactive are those of the source. How the source made its calls: active means hit-call score of the fitted dose curve at least 0.9, where 1 is the maximum; inactive means score below 0.9.

Assay [1] concerns the target Bile acid receptor (Homo sapiens) (UniProt Q96RI1). Nature of the assay: ATG_IR1_CIS: Attagene CIS-FACTORIAL HepG2 Assay for human Nuclear Receptor Subfamily 1 Group H Member 4 (NR1H4), IR1 submotif (AID 2282946). As to conditions: IR1 reporter transcription, actives raise or lower the signal. In a few lines: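 Transient MRTU transfection, HepG2; 24 h dosing; RNA → RT-PCR → 6-FAM primer extension → HpaI digest → capillary electrophoresis fluorescence. Gain/loss of signal fitted relative to DMSO.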

A short description of assay [2]: ATG_GRE_CIS: Attagene CIS-FACTORIAL HepG2 Assay for human Glucocorticoid Response Elements (GRE) (AID 2282947). As to conditions: HepG2 GRE cis-reporter, Attagene multiplex mRNA; actives raise or lower the signal. The procedure, abridged: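 Following 24 h chemical exposure of transiently transfected HepG2 cells, total RNA was reverse-transcribed and reporter cDNA amplified, fluorescently labelled and sized by capillary electrophoresis. Signal gain or loss was fitted relative to DMSO vehicle.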

Assay [3] is described as follows: ATG_ISRE_CIS: Attagene CIS-FACTORIAL HepG2 Assay for human Interferon Regulatory Factor 1 (IRF1) binding to an Interferon-Stimulated Response Element (ISRE) (AID 2282948). The conditions noted are these: HepG2 ISRE cis-reporter (Attagene), mRNA transcription readout; actives raise or lower the signal. The procedure, abridged: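 Quantitation relies on labelled RT-PCR fragments separated by capillary electrophoresis. Human HepG2 cells bearing cis-promoter reporter constructs were treated 24 h; DMSO served as baseline for bidirectional fitting.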

Assay [4] in a line: ATG_M_32_CIS: Attagene CIS-FACTORIAL HepG2 Assay for M32 Transcription Factor (Internal Marker) (AID 2282949).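 Further: background control marker of the multiplexed CIS panel rather than a real target.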 As to conditions: HepG2 Attagene cis-factorial M32 reporter, mRNA; actives raise or lower the signal. In a few lines: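 Fluorescent capillary electrophoresis peaks of HpaI-digested, FAM-labelled RT-PCR reporter products give the signal. Source: transiently transfected human liver HepG2 cells, 24 h after chemical dosing; bidirectional fitting against DMSO.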

Assay [5] in a line: ATG_M_06_CIS: Attagene CIS-FACTORIAL HepG2 Assay for M06 Transcription Factor (Internal Marker) (AID 2282950). As to conditions: HepG2 Attagene CIS-FACTORIAL M06 internal marker reporter; actives raise or lower the signal. In a few lines:
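Fluorescence-labelled RT-PCR products from cis-promoter reporter units, cut with HpaI and resolved by capillary electrophoresis, give the signal. Cells are human HepG2, dosed for 24 h. Serves as background control, fitted relative to DMSO.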

Assay [6] concerns the target Hypoxia-inducible factor 1-alpha (Homo sapiens) (UniProt Q16665). Nature of the assay: ATG_HIF1a_CIS: Attagene CIS-FACTORIAL HepG2 Assay for human Hypoxia Inducible Factor 1 (HIF1A) (AID 2282951). As to conditions: HepG2 Attagene cis-factorial HIF1a reporter transcription; actives raise or lower the signal. In a few lines:
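Fluorescence intensity of capillary-separated, 6-FAM-labelled reporter amplicons gives mRNA induction in HepG2 cells carrying transfected cis-promoter reporter units; cells exposed 24 h, responses fitted up or down from DMSO.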

The target of assay [7] is Hepatocyte nuclear factor 6 (Homo sapiens) (UniProt Q9UBC0). Nature of the assay: ATG_HNF6_CIS: Attagene CIS-FACTORIAL HepG2 Assay for human Hepatocyte Nuclear Factor 6 (HNF6) (AID 2282952). As to conditions: HepG2 Attagene cis-factorial HNF6 reporter transcription; actives raise or lower the signal. In a few lines: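 Transiently transfected HepG2 cells expressing cis-regulated reporter transcription units were exposed to chemical for 24 h in a 24-well format. Reporter transcript abundance was determined by fluorescence capillary electrophoresis.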

Assay [8] addresses Heat shock factor protein 1 (Homo sapiens) (UniProt Q00613). Description: ATG_HSE_CIS: Attagene CIS-FACTORIAL HepG2 Assay for human Heat Shock Transcription Factor 1 (HSE) (AID 2282953). As to conditions: HepG2 HSE cis-reporter, Attagene RNA transcription; actives raise or lower the signal. The procedure, abridged:
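After a 24 h incubation with test chemical, transfected HepG2 cells were harvested for RNA; reporter transcripts were measured by RT-PCR and capillary electrophoresis. Values reflect gain or loss of signal relative to DMSO.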

A short description of assay [9]: ATG_MRE_CIS: Attagene CIS-FACTORIAL HepG2 Assay for human Metal Responsive Element (MRE) (AID 2282954). As to conditions: HepG2 MRE cis-reporter transcription, Attagene multiplex; actives raise or lower the signal. The procedure, abridged: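 Step one: transfect HepG2 with cis-regulated reporter units. Step two: dose 24 h. Step three: isolate RNA, RT-PCR, 6-FAM label, HpaI digest, capillary electrophoresis. Fit bidirectionally to DMSO.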

Assay [10] can be described thus: ATG_PBREM_CIS: Attagene CIS-FACTORIAL HepG2 Assay for human Phenobarbital-responsive Enhancer Module (PBREM) (AID 2282955). The conditions noted are these: HepG2 PBREM cis-reporter, Attagene multiplexed transcription; actives raise or lower the signal. The procedure, abridged: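 Cells were transfected with cis-element reporter units and treated for 24 h, after which RNA was extracted and reporter transcripts measured by RT-PCR and capillary electrophoresis.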

Assay [11] has as its target Paired box protein Pax-6 (Homo sapiens) (UniProt P26367). Description: ATG_Pax6_CIS: Attagene CIS-FACTORIAL HepG2 Assay for human Paired Box 6 (PAX6) (AID 2282956). The conditions noted are these: HepG2 CIS-FACTORIAL PAX6 reporter transcription, RNA readout; actives raise or lower the signal. In a few lines: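 After twenty-four hours of chemical exposure, transfected HepG2 cells are harvested for RNA. Cis-promoter reporter transcripts are amplified, fluorescently labelled and sized by capillary electrophoresis, with gain and loss of signal scored against DMSO.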

Assay [12] can be described thus: ATG_PXRE_CIS: Attagene CIS-FACTORIAL HepG2 Assay for human Pregnane X Receptor Element (PXRE) (AID 2282957). As to conditions: HepG2 Attagene CIS-FACTORIAL PXRE reporter, mRNA; actives raise or lower the signal. The procedure, abridged: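 Cis-element reporter mRNA in human hepatoma HepG2 cells is measured 24 h post-dosing by RT-PCR, primer-extension labeling and capillary electrophoresis; gain or loss of signal is fitted relative to DMSO.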

A short description of assay [13]: ATG_PPRE_CIS: Attagene CIS-FACTORIAL HepG2 Assay for human Peroxisome Proliferator-activated Response Element (PPRE) (AID 2282958). As to conditions: HepG2 PPRE cis-element reporter, Attagene transcription factor profiling; actives raise or lower the signal. The procedure, abridged:
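In this cell-based multiplex, a PPRE cis element drives a reporter sequence in transiently transfected HepG2 cells. Following 24 h treatment, labeled cDNA amplicons are sized and quantified by capillary electrophoresis, with DMSO defining baseline.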

The nature of assay [14]: ATG_RORE_CIS: Attagene CIS-FACTORIAL HepG2 Assay for human RAR-related Orphan Receptor Element (RORE) (AID 2282959). As to conditions: HepG2 Attagene cis-factorial RORE reporter, mRNA; actives raise or lower the signal. The procedure, abridged:
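Endogenous factor activity at a cis response element is read as reporter transcript levels in HepG2 cells, 24 h post-dose. Transcripts are quantified by RT-PCR with capillary electrophoresis, and data fitted in both directions against DMSO.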

The nature of assay [15]: ATG_Sox_CIS: Attagene CIS-FACTORIAL HepG2 Assay for human SRY-box transcription factor (SOX) (AID 2282960). The conditions noted are these: HepG2 Attagene cis-factorial SOX reporter, mRNA; actives raise or lower the signal. The procedure, abridged:
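Measures mRNA induction of a SOX1-associated reporter in HepG2 after 24 h dosing. Fluorescently labelled RT-PCR fragments are separated by capillary electrophoresis, and gain or loss relative to DMSO control is fitted.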

The target in assay [16] is Transcription factor Sp1 (Homo sapiens) (UniProt P08047). Description: ATG_Sp1_CIS: Attagene CIS-FACTORIAL HepG2 Assay for human Specificity Protein 1 (Sp1) (AID 2282961). The conditions noted are these: HepG2 Sp1 cis-reporter transcription, actives raise or lower the signal. The procedure, abridged: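 Cells: HepG2, transiently transfected with cis-regulated multiplexed reporters. Exposure: 24 h. Detection: reporter transcripts amplified, fluorescently labeled, restriction-digested and sized by capillary electrophoresis. Analysis: bidirectional fit relative to DMSO.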

The target of assay [17] is Signal transducer and activator of transcription 3 (Homo sapiens) (UniProt P40763). Nature of the assay: ATG_STAT3_CIS: Attagene CIS-FACTORIAL HepG2 Assay for human Signal Transducer and Activator of Transcription 3 (STAT3) (AID 2282963). As to conditions: HepG2, Attagene cis-factorial STAT3 reporter transcription; actives raise or lower the signal. In a few lines:
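Transcript-level reporter assay. HepG2 transient MRTU transfection, 24 h exposure, fluorescence detection after RT-PCR and CE; DMSO baseline.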

A short description of assay [18]: ATG_TA_CIS: Attagene CIS-FACTORIAL HepG2 Assay for human TA Basal Promoter (AID 2282964). As to conditions: HepG2 Attagene CIS-factorial TA basal promoter reporter; actives raise or lower the signal. The procedure, abridged:
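Multiplexed mRNA reporter assay, HepG2, 24 h. Reporter cDNA amplified, 6-FAM primer-extended, HpaI-cut, CE-sized; DMSO = negative control and baseline.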

Assay [19] in a line: ATG_TCF_b_cat_CIS: Attagene CIS-FACTORIAL HepG2 Assay for human T-Cell-Factor with beta-catenin (TCF/b-cat) (AID 2282965). As to conditions: HepG2 TCF/beta-catenin cis-reporter transcription, actives raise or lower the signal. In a few lines:
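HepG2 cells transiently transfected with multiple cis-promoter-regulated reporter transcription units, so endogenous transcription factor activity is measured. Reporter mRNA read 24 hours after dosing by RT-PCR, fluorescent labelling and capillary electrophoresis; bidirectional fitting against DMSO.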

Assay [20] in a line: ATG_SREBP_CIS: Attagene CIS-FACTORIAL HepG2 Assay for human Sterol Regulatory Element Binding (SREBP) (AID 2282962). The conditions noted are these: HepG2 Attagene cis-factorial SREBP reporter, mRNA; actives raise or lower the signal. The procedure, abridged:
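Twenty-four hours after chemical dosing of transfected HepG2 cultures, reporter RNA was converted to cDNA, amplified, end-labelled with 6-FAM and resolved by capillary electrophoresis. Responses were fitted relative to DMSO.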

Sequence of Bile acid receptor (Homo sapiens) (Q96RI1 whole entry, looked up): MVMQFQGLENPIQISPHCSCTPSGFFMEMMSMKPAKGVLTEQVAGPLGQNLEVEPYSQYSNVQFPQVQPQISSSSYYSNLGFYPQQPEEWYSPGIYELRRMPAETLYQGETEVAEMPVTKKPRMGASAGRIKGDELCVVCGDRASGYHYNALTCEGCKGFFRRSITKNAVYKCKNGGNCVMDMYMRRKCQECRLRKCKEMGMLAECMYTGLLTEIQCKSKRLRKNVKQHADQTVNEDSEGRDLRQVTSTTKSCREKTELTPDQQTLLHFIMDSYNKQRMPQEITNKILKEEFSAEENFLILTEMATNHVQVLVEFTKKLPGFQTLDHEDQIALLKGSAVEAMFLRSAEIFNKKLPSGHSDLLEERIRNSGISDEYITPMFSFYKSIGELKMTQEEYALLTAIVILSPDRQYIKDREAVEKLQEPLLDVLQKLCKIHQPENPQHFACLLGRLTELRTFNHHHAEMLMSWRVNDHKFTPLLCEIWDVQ
Sequence of Transcription factor Sp1 (Homo sapiens) (P08047 whole entry, looked up): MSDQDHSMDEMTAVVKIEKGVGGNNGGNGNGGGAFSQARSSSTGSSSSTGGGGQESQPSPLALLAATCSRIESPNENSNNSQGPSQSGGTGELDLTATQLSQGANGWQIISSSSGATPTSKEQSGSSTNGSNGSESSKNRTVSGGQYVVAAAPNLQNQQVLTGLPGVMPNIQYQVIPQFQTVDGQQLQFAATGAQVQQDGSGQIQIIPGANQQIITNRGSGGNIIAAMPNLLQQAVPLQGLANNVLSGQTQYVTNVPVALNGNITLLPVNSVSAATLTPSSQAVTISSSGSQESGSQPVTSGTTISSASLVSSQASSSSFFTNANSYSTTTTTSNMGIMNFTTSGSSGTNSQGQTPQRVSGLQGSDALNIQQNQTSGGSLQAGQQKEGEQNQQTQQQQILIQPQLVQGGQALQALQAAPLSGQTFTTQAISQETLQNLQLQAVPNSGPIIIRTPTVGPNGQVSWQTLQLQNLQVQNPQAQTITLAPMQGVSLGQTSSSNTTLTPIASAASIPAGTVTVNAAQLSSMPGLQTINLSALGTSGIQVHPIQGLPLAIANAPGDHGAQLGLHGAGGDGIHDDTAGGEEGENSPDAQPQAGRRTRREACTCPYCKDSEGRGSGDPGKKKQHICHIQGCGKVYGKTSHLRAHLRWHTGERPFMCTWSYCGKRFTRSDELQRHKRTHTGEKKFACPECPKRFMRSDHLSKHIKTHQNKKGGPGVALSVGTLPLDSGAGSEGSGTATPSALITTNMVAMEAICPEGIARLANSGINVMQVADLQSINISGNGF
Sequence of Hepatocyte nuclear factor 6 (Homo sapiens) (Q9UBC0 whole entry, looked up): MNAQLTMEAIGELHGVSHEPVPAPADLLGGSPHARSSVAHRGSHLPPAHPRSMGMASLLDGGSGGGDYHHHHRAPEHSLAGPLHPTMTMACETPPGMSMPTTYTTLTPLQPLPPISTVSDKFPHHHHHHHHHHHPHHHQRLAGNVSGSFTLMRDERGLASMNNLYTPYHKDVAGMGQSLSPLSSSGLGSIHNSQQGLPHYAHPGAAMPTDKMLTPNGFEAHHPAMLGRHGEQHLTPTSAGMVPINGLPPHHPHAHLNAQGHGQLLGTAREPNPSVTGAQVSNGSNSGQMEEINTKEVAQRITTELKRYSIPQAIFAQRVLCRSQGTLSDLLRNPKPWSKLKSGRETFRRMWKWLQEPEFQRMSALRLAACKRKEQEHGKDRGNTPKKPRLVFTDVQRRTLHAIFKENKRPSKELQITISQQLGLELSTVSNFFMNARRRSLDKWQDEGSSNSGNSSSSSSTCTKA
Sequence of Paired box protein Pax-6 (Homo sapiens) (P26367 whole entry, looked up): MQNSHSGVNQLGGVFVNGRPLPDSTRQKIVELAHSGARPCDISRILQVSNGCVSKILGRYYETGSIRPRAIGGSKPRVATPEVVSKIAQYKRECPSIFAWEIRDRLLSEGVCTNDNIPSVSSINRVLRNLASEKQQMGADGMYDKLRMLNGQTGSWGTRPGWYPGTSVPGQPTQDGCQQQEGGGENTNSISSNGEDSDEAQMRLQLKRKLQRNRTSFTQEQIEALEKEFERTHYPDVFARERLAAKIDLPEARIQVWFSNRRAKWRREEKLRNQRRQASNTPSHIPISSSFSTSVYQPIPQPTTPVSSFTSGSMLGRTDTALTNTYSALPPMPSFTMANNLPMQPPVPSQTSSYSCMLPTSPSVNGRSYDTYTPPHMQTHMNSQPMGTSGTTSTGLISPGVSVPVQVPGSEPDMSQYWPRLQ
Sequence of Signal transducer and activator of transcription 3 (Homo sapiens) (P40763 whole entry, looked up): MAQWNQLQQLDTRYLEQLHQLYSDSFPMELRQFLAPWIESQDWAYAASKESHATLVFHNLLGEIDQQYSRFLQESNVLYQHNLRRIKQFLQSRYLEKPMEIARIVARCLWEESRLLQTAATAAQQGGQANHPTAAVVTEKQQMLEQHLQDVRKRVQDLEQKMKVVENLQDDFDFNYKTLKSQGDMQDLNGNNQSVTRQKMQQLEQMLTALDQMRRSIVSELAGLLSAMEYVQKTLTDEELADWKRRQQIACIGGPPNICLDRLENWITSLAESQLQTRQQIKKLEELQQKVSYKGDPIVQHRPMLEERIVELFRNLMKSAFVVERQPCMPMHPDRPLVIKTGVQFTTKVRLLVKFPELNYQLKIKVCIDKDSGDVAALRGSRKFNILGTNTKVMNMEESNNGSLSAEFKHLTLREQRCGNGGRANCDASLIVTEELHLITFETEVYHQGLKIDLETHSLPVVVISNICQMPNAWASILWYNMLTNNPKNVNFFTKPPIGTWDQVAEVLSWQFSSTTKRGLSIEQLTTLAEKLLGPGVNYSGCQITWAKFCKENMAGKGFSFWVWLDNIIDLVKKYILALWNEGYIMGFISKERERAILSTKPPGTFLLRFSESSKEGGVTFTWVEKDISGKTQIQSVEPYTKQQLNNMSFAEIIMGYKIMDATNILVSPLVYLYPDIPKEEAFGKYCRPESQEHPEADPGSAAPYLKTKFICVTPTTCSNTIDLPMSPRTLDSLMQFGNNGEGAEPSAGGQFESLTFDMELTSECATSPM
Sequence of Heat shock factor protein 1 (Homo sapiens) (Q00613 whole entry, looked up): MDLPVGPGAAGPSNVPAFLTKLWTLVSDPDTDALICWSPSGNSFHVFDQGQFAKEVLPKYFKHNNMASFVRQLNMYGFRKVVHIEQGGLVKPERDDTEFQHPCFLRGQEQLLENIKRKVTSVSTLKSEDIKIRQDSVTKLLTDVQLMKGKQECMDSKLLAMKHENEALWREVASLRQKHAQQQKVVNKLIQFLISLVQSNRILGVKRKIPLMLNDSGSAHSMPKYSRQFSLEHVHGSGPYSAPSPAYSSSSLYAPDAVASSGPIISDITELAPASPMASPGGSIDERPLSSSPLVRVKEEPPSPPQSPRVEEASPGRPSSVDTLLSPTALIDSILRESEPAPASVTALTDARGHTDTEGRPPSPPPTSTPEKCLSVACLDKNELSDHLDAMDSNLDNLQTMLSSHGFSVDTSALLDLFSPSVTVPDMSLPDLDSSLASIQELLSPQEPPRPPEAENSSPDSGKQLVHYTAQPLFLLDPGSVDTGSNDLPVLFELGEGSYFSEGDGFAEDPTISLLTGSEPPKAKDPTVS
Sequence of Hypoxia-inducible factor 1-alpha (Homo sapiens) (Q16665 whole entry, looked up): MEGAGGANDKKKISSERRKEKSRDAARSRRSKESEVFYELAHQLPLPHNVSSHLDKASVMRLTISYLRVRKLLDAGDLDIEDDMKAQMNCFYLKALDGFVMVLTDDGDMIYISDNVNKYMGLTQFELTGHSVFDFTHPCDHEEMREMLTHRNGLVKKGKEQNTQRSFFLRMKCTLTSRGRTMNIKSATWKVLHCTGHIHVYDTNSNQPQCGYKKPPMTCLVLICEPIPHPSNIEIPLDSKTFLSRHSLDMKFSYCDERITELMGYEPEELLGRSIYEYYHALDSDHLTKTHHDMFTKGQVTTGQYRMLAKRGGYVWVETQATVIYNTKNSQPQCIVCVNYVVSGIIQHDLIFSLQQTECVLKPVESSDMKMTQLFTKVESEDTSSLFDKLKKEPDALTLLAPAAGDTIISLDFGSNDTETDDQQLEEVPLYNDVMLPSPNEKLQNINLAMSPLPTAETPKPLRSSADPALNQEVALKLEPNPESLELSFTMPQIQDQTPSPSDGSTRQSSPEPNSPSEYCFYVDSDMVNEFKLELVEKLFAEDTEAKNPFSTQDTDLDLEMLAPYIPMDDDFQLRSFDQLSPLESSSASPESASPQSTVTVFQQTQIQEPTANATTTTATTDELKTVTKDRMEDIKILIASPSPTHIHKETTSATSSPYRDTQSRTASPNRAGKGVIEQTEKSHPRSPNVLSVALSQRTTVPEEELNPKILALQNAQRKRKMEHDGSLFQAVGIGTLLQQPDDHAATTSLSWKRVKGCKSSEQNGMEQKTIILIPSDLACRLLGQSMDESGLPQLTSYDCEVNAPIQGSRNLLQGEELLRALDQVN

For `Clc1ccc(Oc2ccccc2)cc1`, the compound was called inactive in assay [1], in assay [2], in assay [3], in [4], in assay [5] and in assay [6]. In addition, the compound was called inactive in assay [7], in assay [8], in assay [9], in assay [10], in assay [11] and in assay [12]. For the same compound, the result in [13], in assay [14], in assay [15], in assay [16], in assay [17] and in [18] was inactive. Also, the result in assay [19] was inactive.

One may read the AC50 as the midpoint of the concentration-response curve, whichever way the signal moves. Consider `CCOP(=S)(NC(C)C)Oc1ccccc1C(=O)OC(C)C` (configuration not stated), for which the AC50 in assay [1] is 26.5 µM (active); in [3] it was 41.7 µM (active); in assay [9] it was 59.9 µM (active); in [12], 699 nM (active); in assay [14] it was 46.6 µM (active). Further, the outcome in assay [2], in assay [4], in [5], in assay [6], in assay [7] and in [8] was inactive. In addition, the outcome in [10], in [11], in assay [13], in assay [15], in [16] and in assay [20] was inactive. Further, the compound was classed as inactive in assay [17], in assay [18] and in assay [19].

For `O=P(OCC(Br)CBr)(OCC(Br)CBr)OCC(Br)CBr` (configuration not stated), the call in [1], in [2], in [4], in assay [5], in assay [7] and in [8] was inactive. The outcome in assay [10], in [13], in assay [15], in assay [16], in assay [17] and in assay [19] was inactive. For the same compound, the AC50 is 10.3 µM (active) in assay [3]; 16.3 µM (active) in [6]; 24.9 µM (active) in assay [9]; 19.6 µM (active) in [11]; 67.4 nM (active) in assay [12]; 22.9 µM (active) in assay [20]. Also, in [18], the concentration at half-maximal activity (AC50) is 11.8 µM (active).

For the compound `COC(=O)C(F)(F)C(F)(F)OC(F)(C(F)(F)F)C(F)(F)OC(F)=C(F)F` (configuration not stated), the compound was called inactive in [1], in assay [2], in assay [3], in [4], in [5] and in assay [6]. In addition, the compound was called inactive in assay [7], in [8], in [9], in assay [10], in assay [11] and in assay [15]. Moreover, the call in assay [16], in [17], in assay [18] and in [19] was inactive. The AC50 was 4.84 µM (active) and 15.2 µM (active) and 5.55 µM (active) in assay [12]; 160 nM (active) and 436 nM (active) and 230 nM (active) in assay [13]; 9.92 µM (active) in assay [19].
